RORg inh: inhibitors of mouse ROR gamma transcriptional activity; P51450; Drosophila S2 Gal4-RORgamma UAS-luciferase reporter, 20 h; Potency, µM (titrated, usually from 53.6 µM), without a hit: at the highest dose activity change, negative = inhibition, hits mostly inhibitors; 310,000 compounds, 5.4% hits; AID 2551; also: % is scaled to controls: 0 for no effect and ±100 for the full control effect; nearly all actives have a fitted effect of over 60% in size
Target sequence (P51450 whole entry, looked up, the tested form may be a part): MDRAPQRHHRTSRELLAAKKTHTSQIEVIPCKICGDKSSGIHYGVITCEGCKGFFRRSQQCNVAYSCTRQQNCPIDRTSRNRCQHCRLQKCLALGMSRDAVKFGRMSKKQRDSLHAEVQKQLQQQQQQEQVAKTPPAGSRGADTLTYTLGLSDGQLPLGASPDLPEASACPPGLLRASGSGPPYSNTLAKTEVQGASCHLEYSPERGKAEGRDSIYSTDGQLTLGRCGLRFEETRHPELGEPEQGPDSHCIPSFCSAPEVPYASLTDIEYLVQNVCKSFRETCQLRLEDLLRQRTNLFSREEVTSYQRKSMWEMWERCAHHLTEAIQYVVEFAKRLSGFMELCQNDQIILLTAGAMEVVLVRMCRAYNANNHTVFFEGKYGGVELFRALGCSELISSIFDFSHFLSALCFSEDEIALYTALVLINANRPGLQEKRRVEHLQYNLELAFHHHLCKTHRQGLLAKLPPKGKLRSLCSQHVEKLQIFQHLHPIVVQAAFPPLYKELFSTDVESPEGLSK
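Stable Schneider cell line, Gal4 DNA-binding domain fused to ROR gamma, UAS-luciferase. Cmpd 1 hr RT → CuSO4 700 uM final → 20 hr RT → luciferase reagent 10 min → luminescence.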
ClpP mod: qHTS Assay for Activators of ClpP; 340,000 compounds, 1.9% hits; AID 651965, 2013; Potency, µM (doses to about 57.5 µM), without a hit: at the top dose activity change, negative = active; purified B. subtilis ClpP, FRET peptide cleavage, 20 min; ATP-dependent Clp protease proteolytic subunit (Bacillus subtilis (strain 168)), P80244; active = well fitted falling curve with a large enough effect; inconclusive = small, poorly fitted or top-dose-only effect; inactive = no such curve, though single readings can be large or run the other way; also: the source files actives as falling curves though it sought activators and does not explain the sign; nearly all actives have a fitted effect of over 65% in size
Target sequence (P80244 whole entry, looked up): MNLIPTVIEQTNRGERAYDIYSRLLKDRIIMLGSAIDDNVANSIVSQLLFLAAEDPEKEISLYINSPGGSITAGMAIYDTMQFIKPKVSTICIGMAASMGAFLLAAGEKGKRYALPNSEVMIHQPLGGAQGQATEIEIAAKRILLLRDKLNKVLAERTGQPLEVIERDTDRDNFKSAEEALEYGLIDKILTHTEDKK
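Purified B. subtilis ClpP, 10 microg/mL final in Tris/HCl pH8 with KCl, BSA, glycerol and Tween-20, cleaved an Abz/nitrotyrosine-quenched decapeptide. Fluorescence (ex 320, em 430) was read at 0 and 20 min at room temperature. Delta was normalized to 5.8 microM ADEP and DMSO/no-enzyme controls.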
PINK1 modulator: PINK1 expression modulation; PINK1 immunofluorescence, high-content cytometry, 24 h; Potency, µM (titrated, usually from 76.6 µM), without a hit: top-dose activation (PINK1 increase), actives largely listed as activators; 410,000 compounds, 0.2% hits; active = well fitted activation curve with a large enough effect; inconclusive = small, poorly fitted or top-dose-only effect; cell line not stated here; also: % of control where 0% means no effect; nearly all actives have a fitted effect of over 65% in size
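Stable cell line treated 24 h with compounds at 5 concentrations (CCCP controls), then fixed and immunostained for PINK1 plus nuclear and cell stains; PINK1 immunofluorescence quantified by laser-scanning microplate cytometry.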
Gal4-VP16 FLuc: inhibits Gal4-VP16 luciferase reporter, ROR gamma counter-screen. Potency, µM (series often up to 53.6 µM), inactives show top-dose activity, negative = inhibition, most hits filed as inhibitors. AID 2546. Drosophila S2 Gal4-VP16 UAS-luciferase, luminescence, 20 h. 310,000 compounds, 3.5% hits;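 also: Gal4-VP16 expression switched on by copper sulfate through the metallothionein promoter; % is scaled to controls: 0 for no effect and ±100 for the full control effect; nearly all actives have a fitted effect of over 50% in size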
Sfp PPTase inh: inhibitors of Bacillus subtilis Sfp phosphopantetheinyl transferase; Q9F4F7; Biochemical Sfp PPTase activity, qHTS; Potency, µM, for the others: largest response in the series, negative = inhibition, most hits filed as inhibitors; 310,000 compounds, 3.5% hits; AID 1490;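 also: the enzyme is Sfp with the accession as filed and its product quenches rhodamine fluorescence; 0% = enzyme reaction without inhibitor and -100% = no enzyme wells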
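With Hepes-Na pH 7.6 buffer containing 10 mM MgCl2, Sfp (15 nM) modified BHQ-2-YbbR (12.5 uM) using rhodamine-CoA (5 uM). Two reads 30 minutes apart at 525/598 nm yielded each well's rate.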
Epigenetic derep: derepresses silenced GFP reporter in murine cells; murine LDR cells, GFP reporter derepression, 30 h; Potency, µM (series often up to 53.9 µM), without a hit: at the highest dose GFP activation, actives largely listed as activators; 280,000 compounds, 0.2% hits; also: % of control where 0% means no effect; nearly all actives have a fitted effect of over 60% in size
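Readout is the number of GFP-expressing murine LDR cells, counted by cytometry following washing. Cells were treated with compound for 30 h at 37 C; the stably integrated CMV-GFP locus is normally silent.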
Numbers without * were called inactive; ? = inconclusive; nt = no result given; ! = repeats disagree; [ ] = remark or other dose. Only some compounds are listed: those with a hit (about 8.1% of all), similar ones and a draw of the others. Unless noted, calls follow the shape of the dose curve; as a rule, active = well fitted curve in the direction sought with a large enough effect; inconclusive = small, poorly fitted or top-dose-only effect, or another doubt; inactive = no such curve, though single readings can be large; an effect the other way counts as inactive or inconclusive. Potency is read from the fitted curve at half-maximal effect.

SMILES | RORg inh | ClpP mod | PINK1 modulator | Gal4-VP16 FLuc | Sfp PPTase inh | Epigenetic derep
Cc1ccc(-n2nnnc2SCC(=O)Nc2sc(C)c(C)c2C#N)cc1C | 18% | 0% | nt | -7% | -18% | -1%
O=C(c1coc(=O)c(Br)c1)N1CCCc2ccccc21 | 1%[10 µM] | 13µM* | 4% | ? | 79µM* | -8%
Cc1ccc(NC(=O)CSc2nnc(C)n3c2cc2sccc23)c(C)c1 | nt | 0% | 0% | nt | nt | -2%
C=CCn1c(=O)c2ccccc2n2c(=S)[nH]nc12 | -29% | 4% | -3% | -6% | -27% | nt
COc1ccc(NC(=O)NN(C(=O)c2ccccc2)C(C)(C)C)cc1 | -12% | 25µM* | -1% | 1% | 10% | -2%
O=S(=O)(c1ccc(S(=O)(=O)N2CCN(C3CCCCC3)CC2)cc1)N1CCCCCC1 | -12% | 0% | 7%[38.3 µM] | -5% | 4% | 13%
COc1ccc(NC(=S)Nc2ccccc2SC)c(OC)c1 | 11µM* | 1% | 0% | ? | -27% | 7%
Cc1nccn1CC(=O)N/N=C/c1c[nH]c2ccccc12 | 7% | nt | 2% | 3% | 4% | -1%
CSc1ccc(CC2C(=O)Nc3ccccc32)cc1 (stereo not drawn) | nt | 0% | 3% | nt | nt | -1%
O=C(Nc1ccc(-c2csc(Nc3ccccc3)n2)cc1)c1ccccc1 | 22% | 15% | 21% | 8% | 5% | nt
CCS(=O)(=O)c1ncc(Cl)c(C(=O)Nc2ccccc2OC)n1 | ? | nt | 0% | 1.4µM* | 7% | nt
Fc1ccc(-c2nc3n(n2)Cc2ccccc2-3)cc1 | 0% | 1% | 0% | ? | 6% | -1%
COc1cccc(NC(=S)NCCc2ccccn2)c1 | ? | -3% | 0% | 18µM* | ? | -1%
Cc1ccccc1NC(=O)Cn1c(=O)n(Cc2ccc3c(c2)OCO3)c(=O)c2oc3ccccc3c21 | nt | -6% | 0% | nt | nt | ?
Cc1ccc(OCC(=O)Nc2ccc3nc(SCC(=O)N4CCCC4)sc3c2)cc1 | nt | 0% | 8% | nt | nt | -2%
CCN(CC)S(=O)(=O)c1ccc(C(=O)/C=C/c2ccc(-c3ccc([N+](=O)[O-])cc3)o2)cc1 | -29% | 1% | 0% | 6% | 79µM* | ?
Cc1cnc(C(=O)Nc2nnc(C(C)C)s2)cn1 | ? | 3% | 1% | 6%[0.365 µM] | ? | 0%
CCn1c(SCc2c(Cl)cccc2Cl)nc2nc3c(cc2c1=O)CCCC3 | nt | -6% | 5% | nt | nt | nt
O=C(O)CCCC(=O)Nc1ccc2c(c1)oc1ccccc12 | 11µM* | -2% | 3% | ? | 3% | nt
Cc1ccc2c(c1)c(CC(NC(=O)c1ccccc1Oc1ccccc1)C(=O)O)cn2C(=O)OCc1ccccc1 (stereo not drawn) | ? | nt | nt | -1% | -18% | nt
Fc1ccc(NC(=S)NC2CCCCC2)c(F)c1F | 8.9µM* | -2% | 8% | 7.1µM* | -10% | -1%
COc1cccc(NC(=O)C(=O)NCC(c2ccc3c(c2)OCO3)N2CCOCC2)c1 (stereo not drawn) | nt | -1% | 0% | nt | nt | 0%
COc1ccc(C(=O)Cn2c(C(=O)/C=C/c3ccccc3)nc3ccccc32)cc1 | 4µM* | 8% | 0% | ? | -36% | ?
Cc1noc2ncnc(Oc3ccccc3)c12 | 12% | 25µM* | -1% | 5% | 14% | 0%
COc1ccc(NC(=O)Cn2cc(S(=O)(=O)N3CCN(c4ccccc4F)CC3)c3ccccc3c2=O)cc1Cl | nt | -20% | 1% | nt | nt | 1%
SMILES | RORg inh | ClpP mod | PINK1 modulator | Gal4-VP16 FLuc | Sfp PPTase inh | Epigenetic derep
Cc1ccc(-c2csc(=Nc3ccccc3)n2Cc2ccc3c(c2)OCO3)cc1 | nt | -1% | 2% | nt | nt | 1%
Cc1ccccc1C(=O)N1CCC(N2CCN(Cc3ccc(F)cc3)C(=O)C2=O)CC1 | nt | 0% | 2% | nt | nt | 0%
CCCN(CCC)C(=O)Cn1c(=O)n(-c2ccc(CC)cc2)c(=O)c2c3c(sc21)CCC3 | nt | -1% | 0% | nt | nt | 4%
CC(C)CCNCC(O)CON=C1c2ccccc2-c2ccccc21 (stereo not drawn) | 16% | 2% | -1% | -11% | 35µM* | 5%
CC(C)(C)NC(=O)C(=O)NN=C1CCCCCCCCCCC1 | -44% | nt | 0% | 4%[10 µM] | 79µM* | 3%
COc1cc(NC(=O)Cn2c(=O)cc(C)c3c(C)nn(-c4ccc(C)cc4)c32)cc(OC)c1 | nt | ? | 3% | nt | nt | 3%
COc1ccc(C(=O)NC(c2ccccc2Cl)c2cc(Cl)c3cccnc3c2O)cc1 (stereo not drawn) | nt | 2% | 21% | nt | nt | 0%
COc1cccc(N2CCN(C(=S)Nc3cccc(C)c3)CC2)c1 | 7.1µM* | -1% | 1% | -28% | 19% | -1%
Cc1ccc(Cn2c(SCC(=O)N/N=C/c3ccc(C)o3)nc3ccccc32)cc1 | -41% | -1% | 2% | -7% | 56µM* | -1%
S=C(NCc1cccs1)Nc1ccccc1Cl | 13µM* | 1% | 1% | 14µM* | -2% | 0%
Cc1ccc(NC(=O)c2cccc(NC(=O)/C=C/c3ccco3)c2)cc1C | 32% | -5% | 9% | -22% | 2% | 4%
CSCC[C@@H]1NC(=O)C/C=C\[C@@H](C)COC(=O)[C@@H](CCSC)NC(=O)C/C=C\[C@@H](C)COC1=O | -8%[10 µM] | nt | nt | 7%[10 µM] | 3% | 1%[10.1 µM]
Cn1c(=O)c2c(nc(N3CCCC3)n2C)n(C)c1=O | 0% | -2% | 4% | -1% | 1% | nt
NNC(=O)c1cc(-c2ccc(N)cc2)nc2ccc(Br)cc12 | 10µM* | 0% | 1% | ? | 6% | -3%
COc1ccc(Br)cc1CN1CCN(C(=O)c2ccco2)CC1 | 5% | -2% | 2% | 6% | ? | nt
O=C(/C=C/c1ccccc1)NC(NC(=S)Nc1ccc(Cl)cc1Cl)C(Cl)(Cl)Cl (stereo not drawn) | ? | 1% | 10µM* | 5µM* | 7% | 0%
Cn1cc(CNC(=O)c2cc(COc3ccc4c(c3)CCCC4)on2)cn1 | ? | -2% | 5% | -7% | -4% | nt
CC(=O)Nc1ccc(NC(=O)C(C)OC(=O)/C=C/c2cn(-c3ccccc3)nc2-c2cccnc2)cc1 (stereo not drawn) | 13µM* | -5% | -2% | ? | -7% | 2%
C=CCSc1nnc(N2C(=O)C(O)=C(C(=O)c3ccco3)C2c2ccccc2F)s1 (stereo not drawn) | 3% | -7% | 2% | 19% | 18µM* | nt
CCCCNC(=S)NNC(=O)c1sccc1C | 1.4µM* | 26% | 0%[38.3 µM] | -22% | 14% | -2%

Assay outcomes: PubChem, National Center for Advancing Translational Sciences (NCATS)
